One assay addresses CYP2E1. Nature of the assay: pooled miR-30 sensor sort-seq; sequence = guide strand. Conditions: shRNA.
TTGGGGATGAGGTATCCTCTGA showed a sensor-assay potency score (higher = more potent) of -0.671.
Same read-out and setting: the figure for ATCATTGTAGTCAAAATGCTTG is -1.07; for TTGATGGTGCTCCTTCACCCTT it is -1.19; for TTTTTTATGACTTTTCTGTGGC it is 0.343.
For TTAAACAAATACATCAGCCTTA, the sensor-assay potency score (higher = more potent) is 0.593.
Sequence TTGTAGTCAAAATGCTTGCGGA displayed a sensor-assay potency score (higher = more potent) of -0.87.
Still for that read-out and setting: the figure for TCACTGTACTTGAACTTTCCAT is -0.768; for TATTCTTCAATTCCAACTGGAA it is -0.685.
On the same count and under the same terms, the figure for TGTCATACAAAACAGAGTCCAG is -0.481; for TAAACAAATACATCAGCCTTAG it is -0.917; for TAGTCACTGTACTTGAACTTTC it is -0.787.
In turn, TAGAAACTTCTCATCATTGTAG yielded a sensor-assay potency score (higher = more potent) of 1.11.
The same measure, in the same setting: the figure for TTATTGTAAAGCTGGAGCCAGG is -1.09; for TACAGCGTGAACACCGGCCCGA it is -0.641; for TAAACTTTTCTGGATCAGGAAA it is -1.37.
The sequence TGTCCTTCCAGGTAGGTCCATT registered a sensor-assay potency score (higher = more potent) of -0.826.
ATAGTCACTGTACTTGAACTTT displayed a sensor-assay potency score (higher = more potent) of -0.806.
In turn, TTATTAAAAATGATTCCCCTGT returned a sensor-assay potency score (higher = more potent) of 0.074.

The target of a further assay is CYP4A11. The assay is described as above. Conditions: shRNA.
Turning to TTTCTGAATCCGTTGTAGCTCC, the sensor-assay potency score (higher = more potent) was -0.368.
Sequence TAGCTCCTGGTCCTGTTGGAGC came in with a sensor-assay potency score (higher = more potent) of -1.31.
On the same count and under the same terms, the figure for TAGATGGTGTCATTCTGGTGAA is -0.837; for AACACAAGTCGTGCAATGGGGA it is -1.18; for TTTGAGCAGCCACTGCCTGTGC it is -0.428.
On the same count and under the same terms, next, TGTGCAGGTAGAGCTGAACTGC: -1.37; AAAGGGTCAAACACCTCTGGGT: -0.324.

Another assay concerns the target CYP4A22. The assay is described as above. Conditions: shRNA.
Consider TAGGATCCATGGGATTTCGGGT, for which the sensor-assay potency score (higher = more potent) is -1.1.
The sequence TTGGATCACTTGGTCTGTGTGC returned a sensor-assay potency score (higher = more potent) of -0.603.
TTTCAACACAAGTCGTGCCATG: the sensor-assay potency score (higher = more potent) was -0.809.
The same measure, in the same setting: the figure for TTCTGTAGTTGAGCCTTCCTCA is 0.294; for TGGTCGTGTTGGAACTCCTGGA it is -0.8.
On to TTGGTCTGTGTGCTGATGGGCC, for which the sensor-assay potency score (higher = more potent) was -0.327.
On the same count and under the same terms, next, AATAAGGACAGGCACTTGGGAA: -1.26.
Still for that read-out and setting: next, ATTTCAACACAAGTCGTGCCAT: -0.11.
In the case of TGGCCCTCAAACATGAACGTGT, the sensor-assay potency score (higher = more potent) was -0.767.
Still for that read-out and setting: next, TTGTAGCTCCTGGTCGTGTTGG: -0.703; TTCCTGAATCCGTTGTAGCTCC: -0.657; TTGTCTGACAAGATGCTCCCAT: 0.46.
Take TAGCTCCTGGTCGTGTTGGAAC: the sensor-assay potency score (higher = more potent) was -1.63.
On the same count and under the same terms, the figure for TTTGGATTTCAACACAAGTCGT is -1.17.
TATGCAGGTAGAGCTGAGCTGC yielded a sensor-assay potency score (higher = more potent) of -1.03.

Source of the values: the OligoGym collection.
Further: reference of the scale not given here.
